The text below walks through data of PubChem BioAssay (NCI).

The structures appear in SMILES notation. About 83,000 compounds went through this panel and 20% of them were active in at least one assay; those are over-represented in the sample as a whole.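 Negative percent growth values reflect cell death: -40 means 40% of the cells present at the start died, and -100 means all died.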 Values without a mark were called inactive. Activity calls are given as the source filed them. How the source made its calls: active means growth percent below 10; inactive means the rest.

Assay in all cases: NCI-60 one-dose screen, 48 h (100 = growth as untreated, 0 = no growth, -100 = all killed)
What all share (settings): 10 µM unless noted

Assay [1] concerns DU-145 prostate.
For assay [2], the system named is K-562 leukemia.
Assay [3] concerns MALME-3M melanoma.
For assay [4], the system named is MDA-MB-231 breast.
Assay [5] has as its system RXF 393 renal.
Assay [6] has as its system SF-268 CNS.
Assay [7] concerns SF-295 CNS.
The subject of assay [8] is SF-539 CNS.
Assay [9] deals with UACC-257 melanoma.
The subject of assay [10] is M14 melanoma.
Assay [11] relates to HCT-15 colon.
In assay [12] the test system is HT29 colon.
In assay [13] the test system is SNB-75 CNS.
Assay [14] relates to SNB-19 CNS.
Assay [15] relates to U251 CNS.
The test system of assay [16] is PC-3 prostate.
The subject of assay [17] is SK-MEL-5 melanoma.
Assay [18] concerns UACC-62 melanoma.
Assay [19] has as its system SK-MEL-28 melanoma.
The test system of assay [20] is LOX IMVI melanoma.

As to `CCCCC(CCCCCC(CCCC)C1NC(C)Cc2cc(OC)c(OC)cc21)C1NC(C)Cc2cc(OC)c(OC)cc21` (stereo not given), the growth in assay [1] was -100% (active); in assay [2], -76.8% (active); in assay [3], -73.4% (active); in assay [4], -67.4% (active); in assay [5], -89.4% (active); in assay [6], -88.6% (active). Further, the growth in [7] was -70.7% (active); in assay [8], -95.8% (active); in [9], -80.6% (active); in assay [10], -90.2% (active); in assay [11], -95.5% (active); in assay [12] it was -86.3% (active). Moreover, the growth was -99.9% (active) in [13]; -69.8% (active) in [14]; -94.7% (active) in assay [15]; -60.8% (active) in [16]; -96.1% (active) in assay [17]; -70% (active) in assay [18]. In addition, the growth in assay [19] was -98% (active).

In the case of `CC(C)c1ccc(C(=O)Nc2nc3ccc(O)cc3s2)cc1`, the growth in [1] was 42.1%; in [2], -1.97% (active); in assay [3], 26.3%; in assay [4], 73%; in assay [5], 67.3%; in assay [6] it was 51.5%. Moreover, the growth is -36.4% (active) in assay [7]; -21.9% (active) in assay [8]; 25.9% in assay [9]; 3.05% (active) in assay [10]; 7.82% (active) in assay [11]; 30.4% in [12]. Moreover, the growth in [13] is 63.7%; in assay [14], 53.8%; in assay [15] it was 58.4%; in assay [16] it was 42.4%; in assay [17], -6.4% (active); in assay [18] it was 10.8%. The growth in assay [19] is 26.5%.

Regarding `CC(C)C1=NOC(=O)C1=Cc1cn(-c2ccccc2)nc1-c1cccc([N+](=O)[O-])c1`, the growth in assay [1] was 84.9%; in [2], 33.4%; in assay [3], 109%; in [4], 93.1%; in assay [5] it was 68.9%; in assay [6], 94.1%. In addition, the growth in assay [7] is 99.1%; in assay [8], 98.1%; in assay [9], 104%; in [10], 78.3%; in assay [11] it was 60.4%; in assay [12] it was 70.5%. Also, the growth in [13] was 86.5%; in [14], 74.2%; in [15] it was 66.7%; in assay [16], 73%; in assay [17] it was 90%; in assay [18], 83.9%. Also, the growth was 0.102% (active) in [20] and 93.4% in [19].

As for `C=C(C)[C@@H]1CC[C@]2(COCCC#N)CC[C@]3(C)[C@H](CC[C@@H]4[C@@](C)(CCCNCCC#N)[C@H](C(=C)C)CC[C@]43C)[C@@H]12`, the growth was 46.4% [100 µM] in assay [1]; 7.57% [100 µM] (active) in assay [2]; -47.8% [100 µM] (active) in [3]; 13.9% [100 µM] in [4]; -11.8% [100 µM] (active) in assay [5]; 53% [100 µM] in [6]. For the same molecule, the growth in assay [7] is 65.2% [100 µM]; in assay [8], -20% [100 µM] (active); in [9], 27.6% [100 µM]; in assay [10], 32.4% [100 µM]; in [11], 35.7% [100 µM]; in [12], 2.94% [100 µM] (active). Further, the growth in assay [13] is 40.8% [100 µM]; in [14], 59% [100 µM]; in assay [15], 5.95% [100 µM] (active); in assay [16], 20.1% [100 µM]; in assay [17], 2.58% [100 µM] (active); in assay [18], 29.8% [100 µM]. The growth in assay [19] was -37.3% [100 µM] (active).

Regarding `COc1ccc2nc3ccccc3c(NCCNCCO)c2c1`, the growth in assay [1] was -31.2% (active); in assay [2] it was 18.9%; in [3], -65.5% (active); in assay [4], -18.9% (active); in [5], -63% (active); in [6], -27.9% (active). Also, the growth in [7] is -18.4% (active); in [8] it was -11.1% (active); in assay [9] it was -50% (active); in [10], -87.3% (active); in [11], 19.6%; in assay [12], -11.9% (active). Moreover, the growth in assay [13] was -53.2% (active); in assay [14], 1.53% (active); in assay [15] it was 6.95% (active); in assay [16], 4.92% (active); in [17] it was -32.9% (active); in [18], -70.2% (active). Besides, the growth in assay [19] is -70.4% (active).

For `O=C(N/N=C/c1ccc([N+](=O)[O-])cc1)c1ccc(Br)o1`, the growth in assay [1] was 126%; in [2], 114%; in [3], 106%; in [4] it was 113%; in assay [5] it was 90.3%; in assay [6], 111%. Further, the growth in [7] is 83%; in [8], 97.8%; in assay [9], 107%; in assay [10] it was 107%; in assay [11], 94.5%; in [12] it was 106%. The growth in assay [13] was 105%; in [14], 90.2%; in assay [15], 101%; in assay [16], 87.1%; in assay [17], 95.8%; in assay [18], 99.6%. Moreover, the growth in [19] is 110%.

For the molecule `CN(C)c1ccc(N=Nc2ccc3ccccc3c2)cc1`, the growth in assay [1] is 98.9%; in [2], 82.6%; in assay [3], 101%; in assay [4] it was 69.5%; in [5], 97.7%; in assay [6], 87.8%. The growth in [7] was 107%; in [8], 93%; in assay [9] it was 102%; in assay [10] it was 99.1%; in assay [11], 55.5%; in [12], 78.7%. The growth in assay [13] is 77.4%; in assay [14], 100%; in assay [15] it was 76.3%; in assay [16], 75.6%; in assay [17], 87.3%; in assay [18] it was 90.8%. The growth in assay [20] is 72.6%; in assay [19], 103%.
